Screen size: about 69,000 compounds; about 8,600 (12%) showed an effect of 50% or more. The sample holds strong results, similar compounds and a random draw of the others, so the mix is not that of the screen.
These compounds were tested on Plasmodium berghei (assay: Screen against P. berghei liver stage (PbLuc), transformed with Luciferase, at 10uM). Details: tested at 10 uM.
Format: functional, HepG2

Compound	INHIBITION
CCc1ccc(S(=O)(=O)Nc2cn(C)cc(Br)c2=O)cc1	25.3%
CN(Cc1ccccc1Cl)C(C(=O)O)c1ccc(F)c(CO)c1 (centres undefined)	63.8%
Cc1ccn2ncc(C(=O)N3CCCC(n4ccnc4C)C3)c2n1 (centres undefined)	-31.5%
CC(=O)Nc1ccc(S(=O)(=O)N2CCOC(Cn3ccnc3)C2)cc1 (centres undefined)	-36.4%
CCN1CC(C(=O)N(C)Cc2cc3cc(F)ccc3[nH]2)CC1=O (centres undefined)	-14.1%
CN(C)S(=O)(=O)N1CCCC(c2nccn2Cc2cccnc2)C1 (centres undefined)	11.9%
Cc1cc(NC(=O)C(c2cccc(F)c2)N2CCOCC2)ccn1 (centres undefined)	41.1%
CS(=O)(=O)Cc1nc(CN2CCc3ccccc3CC2)cs1	56.5%
Cn1cc(CCC(=O)N2C[C@@H]3CC[C@H]2CN(Cc2cccnc2)C3)cn1	40.2%
COc1ncc(C2(O)CCN(Cc3cccc(F)c3F)CC2)c(OC)n1	44.1%
c1cnc(N2CCCC(c3cncc(-n4ccnc4)n3)C2)nc1 (centres undefined)	15.9%
CC1CCCN(S(=O)(=O)NCc2ccccc2Cn2cncn2)C1 (centres undefined)	37.4%
CN(Cc1nnc(C2CC2)n1C)C1CCN(Cc2nccn2C)C1 (centres undefined)	21.6%
CNc1snc(C)c1C(=O)N1CCCC(n2ccnc2)C1 (centres undefined)	33.8%
CC(=O)NCC(=O)N1CCc2c(CNc3ncccn3)cncc2C1	-2.17%
Cc1cc(C)n(CCNc2ncnc3c2NC(=O)CN3)n1	44.1%
CC(C)CN1C(=O)C2(CCN(Cc3ccsc3)C2)c2ccccc21 (centres undefined)	32.2%
Nc1nccc(N2CCC(Cc3ccccc3Cl)(C(=O)O)CC2)n1	23.5%
Cc1ccc2[nH]c(CN(C)Cc3n[nH]c4c3CCC4)nc2c1	-30.5%
FC(F)(F)C1CCCn2c(CNCc3ccco3)nnc21 (centres undefined)	45.3%
COCc1nc2cc(NCc3nc(C)cs3)ccc2o1	-17.6%
O=C1CN(Cc2cc(O)c3cccc(F)c3n2)CCN1C1CCCC1	37.7%
COc1ccccc1/C=C/CNCC1CCc2nncn2C1 (centres undefined)	38%
O=C1CC(N(C(=O)COc2ccc(F)cc2F)C2CC2)C(=O)N1 (centres undefined)	0.472%
CC(=O)N1CCN(C(=O)C(C)OCC(F)(F)F)CC1 (centres undefined)	-22.8%
COc1ccccc1CC(=O)N1CCC(NCc2ccccn2)CC1	46.3%

Compound	INHIBITION
CCc1nnc2n1CCN(C=C1NN=C(c3occc3C)O1)C2	11.2%
CC(C(=O)N1CCc2ccccc2C1)N(C)Cc1cscn1 (centres undefined)	32.9%
CC(C)COCCCNC(=O)NC(C)c1ccc(-n2cncn2)cc1 (centres undefined)	-12.3%
CCC(C)(C)NC(=O)CN1C=Nc2ccccc2S1(=O)=O	19.6%
CCC(O)CN1CCN(C(=O)CCSC)CC1 (centres undefined)	68.2%
Fc1ccc(Cc2cccc(C3CCN(C4CCOCC4)CC3)n2)cc1	72.3%
Cc1nc(C2(O)CCCNCC2)sc1CCOc1ccccc1 (centres undefined)	49.6%
Cc1cnc2n(c1=O)CC(C(=O)NCc1ccccc1Cl)CS2 (centres undefined)	65.9%
CC(NCc1cnn(C)c1)c1ccc(OCc2nccn2C)cc1 (centres undefined)	49.5%
Cc1ccc2c(cnn2CCC(=O)NCc2csc(C3CC3)n2)c1	26.9%
CNC(=O)c1cc2c(nc1NCC(C)C)CCN(c1ncccn1)CC2	85.4%
COCC1CN(Cc2ccsc2)Cc2cnn(C)c21 (centres undefined)	-0.371%
COc1cccc(C(=O)N2CCOCC2CN(C)C)c1OC (centres undefined)	7.44%
Cc1c(CNC(=O)c2cn(CCC3CCCCN3)nn2)cnn1C (centres undefined)	-70.7%
O=C(NCCC(=O)N1CCCc2ccccc21)c1c(O)cc(F)cc1F	73.9%
CC(C)C(=O)NC1CCCN(C(=O)c2ccccc2O)C1 (centres undefined)	8.64%
O=C(Nc1cccc(Cl)c1)c1nn(C2CCS(=O)(=O)C2)c2c1CCCC2 (centres undefined)	79.8%
CN(C)c1cc(C2CCCN2C(=O)c2noc3c2CCCC3)ccn1 (centres undefined)	-13.2%
COc1ccc(F)cc1S(=O)(=O)N1CCN(CCn2ccnc2)CC1	18.2%
CCn1ncc2c1C(COC)CN(Cc1ccc(F)cc1)C2 (centres undefined)	-2.35%
COc1cc(CNCc2c(C)nn(C)c2N(C)C)ccc1C	30.8%
O=S1(=O)c2ccccc2C2(CCN(Cc3ccccc3)C2)N1CC1CC1 (centres undefined)	81.3%
CN(Cc1ccco1)C(=O)c1ccc(=O)n(C)c1	55.4%
c1ccc(COC[C@H]2CC[C@H]3[C@H](CCN3Cc3ccccn3)O2)nc1	50.9%
CC(NC(=O)N1CCC1)c1ccc(S(C)(=O)=O)cc1 (centres undefined)	18.4%
Cc1ccc(C(=O)NCC2(O)CCOCC2)cc1Br	-65.5%

Compound	INHIBITION
Cc1cc(S(=O)(=O)N2CCCc3ccccc32)sc1C(=O)O	37.1%
COc1nccc(N2CC[C@H](CO)[C@@H](O)C2)c1C#N	-9.02%
CN(C)c1ccc(CNCc2ccc(N3CCOCC3)cc2)cn1	-0.551%
Cn1ccnc1CN(CCO)Cc1ccc(C(F)(F)F)cc1	29.8%
CC(C)CCN1C2(CCN(c3ncccn3)C2)c2ccccc2S1(=O)=O (centres undefined)	13.5%
Cc1cnc(CN(C)C2CCN(CCn3cc(C#N)cn3)C2)o1 (centres undefined)	44.8%
Cc1nc(C(C)C)sc1C(=O)NCC(C)(C)N1CCOCC1	-20.1%
COC(=O)c1cccc(C(=O)N2CCN(c3ccc(OC)cc3)CC2)n1	5.51%
Cc1nn(CC(C)C)c(N(C)C)c1CNCCS(C)(=O)=O	26.4%
Cc1cc(N2CCCCC2)c(C#N)c(C)n1	25.2%
Cc1noc(C)c1CN1CCO[C@H]2CN(Cc3cccnc3)C[C@H]21	14.6%
NCCC(=O)Nc1ccc(-c2ccccc2)cc1	14.5%
O=C(NCCCO)C1(N2CCCCC2)Cc2ccccc2C1	0.818%
CCN(CC)C(=O)c1ccc(Cl)c(NC(=O)c2csnn2)c1	28.5%
Cc1noc([C@H]2C[C@@H]3CCN(CC4CCOCC4)C[C@H]3O2)n1	27.7%
CCOCCCNCc1cc2c(C)cc(C)cc2n2c(=O)n(C)nc12	51.5%
O=C(c1cc(C2CC2)on1)N1CCC(Oc2ncccc2Br)CC1	44.2%
Cc1nc(C(=O)NC2CCN(CCOc3ccc(Br)cc3)CC2)cs1	85.4%
COc1ccc2c(c1)CCCN2C(=O)NC1CCCCNC1=O (centres undefined)	44.3%
COc1ccc(C(C)N(C)Cc2c(C(C)(C)C)[nH]c3ncccc23)cc1 (centres undefined)	-19%
O=C1[C@H]2CN(Cc3ccccn3)C[C@H]2CN1c1ccsc1	56.7%
CS(=O)(=O)N1Cc2cnn(CC3CC3)c2C(COCC2CC2)C1 (centres undefined)	53.4%
COCCNC(=O)C1CN(Cc2ccsc2)Cc2ccnn2C1 (centres undefined)	5.36%
CC(=O)N1Cc2ccccc2C[C@H]1C(=O)Nc1ccccn1	28.7%
Cc1noc(C(C)N(C)Cc2ccco2)n1 (centres undefined)	-33.4%
O=C(Cn1c(=O)[nH]c2cn(-c3ccccc3)c(=O)n21)NC1CCCCC1	-6.61%

Compound	INHIBITION
Cc1nn(C)c(N(C)C)c1CNCCCN(C(C)C)S(C)(=O)=O	6.15%
Cc1cc(N2CCCC2c2nccnc2C)ncn1 (centres undefined)	26.8%
COCc1nn(CC2CC2)c2c1CN(Cc1ccco1)CC2	26%
O=S(=O)(c1ccccc1)N1CCC2(CCCN2CC2CCCC2)C1 (centres undefined)	71.1%
CSc1ccc(C(CNC(=O)C2CC2)N2CCc3sccc3C2)cc1 (centres undefined)	19.7%
Cc1csc([C@@H]2C[C@@H]3CCN(Cc4cc(C)on4)C[C@H]3O2)n1	26.7%
CN(CC(=O)NCC(=O)Nc1ccc(F)cc1)Cc1cccs1	5.87%
Fc1cccc(CN2CCOC3(COCCN(CC4CC4)C3)C2)c1 (centres undefined)	81%
Cc1cnc(N2CCOC(C(=O)NCc3ccccc3)C2)s1 (centres undefined)	12.8%
CCc1nnc2n1CCN(C(=O)Cc1nc(-c3ccco3)oc1C)C2	-17.6%
O=C([C@H]1CCCO1)N1CCc2ncc(CN3CCOCC3)n2CC1	22.9%
COc1ccc(N2CCN(C(=O)CCn3nnnc3C)CC2(C)C)cc1	-34.8%
Cc1cnn(Cc2ccc(NC(=O)N3CCCCC3CO)cc2)c1 (centres undefined)	-0.378%
COC(=O)c1cccn1C1CCN(C(=O)c2c(C)noc2C)CC1	36.1%
Cc1ccccc1OC1CCN(CC(=O)Nc2cn(C)nc2C)CC1	17.3%
O=C(c1cc[nH]n1)N(Cc1ccc(F)cc1)CC1CC1	-24%
COC(=O)C1CN(Cc2nc(C(C)(C)C)cs2)C[C@@H](C)O1 (some centres undefined)	21.7%
Cc1ccc(C(=O)N2C[C@H]3CCC[C@@]3(COc3ccccn3)C2)nc1	-10.2%
CC(C)c1noc(CN2CCC(c3nc4cc(Cl)ccc4o3)CC2)n1	67.9%
CN1CCN(C(=O)C2CCN(c3cccnn3)CC2)CC1	-9.32%
CN1CCOC(CNCCOc2cccc(C#N)c2)C1 (centres undefined)	66.7%
COCCC(=O)N1C[C@@H](O)[C@H](N2CCN(c3ccccc3)CC2)C1	16.5%
CC1(NC(=O)CNC(=O)C(C)(C)C)CCc2ccccc2C1 (centres undefined)	-2.43%
CC(NC(=O)c1ccc(C#N)cn1)C1(N2CCOCC2)CCCC1 (centres undefined)	37.1%
CCn1c(CN(C)C)nnc1C1CCN(Cc2cccc(F)c2F)CC1	25%
Cc1ccc(OCC(O)CN(C)CC(=O)Nc2cc(C)on2)c(C)c1 (centres undefined)	77.9%
